Measured values published in PubChem BioAssay (Tox21).
Inconclusive results are not listed. Activity calls are given as the source filed them. Unless noted, calls follow the shape of the dose curve; as a rule, active = well fitted curve in the direction sought with a large enough effect in the repeat runs; inconclusive = weak or mixed curves; inactive = no such curve, though single readings can be large; an effect the other way counts as inactive or inconclusive.

Assays:
[1] = A CellTox Green Cytotoxicity Assay to monitor cytotoxicity in HepG2 cells - 16 hour (AID 1224876); also: nearly all actives have a fitted effect of over 45% in size
Outline: (§1)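 Nonlytic assay: viable cells exclude the dye, so fluorescence scales with cell death. HepG2 at 600 cells/well, compounds added after 5 h, signal read across 40 h.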

[2] = A CellTox Green Cytotoxicity Assay to monitor cytotoxicity in HepG2 cells - 24 hour (AID 1224878); also: nearly all actives have a fitted effect of over 45% in size
Outline: as §1

[3] = A CellTox Green Cytotoxicity Assay to monitor cytotoxicity in HepG2 cells - 40 hour (AID 1224879); also: nearly all actives have a fitted effect of over 40% in size
Outline: as §1

[4] = qHTS RealTime-Glo MT Cell Viability Assay in HEK293 cells - 0 hour (AID 1224880); also: top concentration of the series differs between compounds; nearly all actives have a fitted effect of over 45% in size
Outline: (§2)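 Tox21 screen in HEK293 using RealTime-Glo MT chemistry, with cells and reagent co-dispensed. Luminescence proportional to viable cell number was captured at intervals during 40 h compound exposure at 37 C.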

[5] = A CellTox Green Cytotoxicity Assay to monitor cytotoxicity in HEK293 cells - 32 hour (AID 1224881); also: nearly all actives have a fitted effect of over 40% in size
Outline: (§3)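 Seeding of HEK293 cells together with cytotoxicity dye preceded a 5 h incubation at 37 C/5% CO2. Test compounds in DMSO were then added and fluorescence monitored across 40 h.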

[6] = A CellTox Green Cytotoxicity Assay to monitor cytotoxicity in HepG2 cells - 0 hour (AID 1224882); also: nearly all actives have a fitted effect of over 35% in size
Outline: as §1

[7] = A CellTox Green Cytotoxicity Assay to monitor cytotoxicity in HepG2 cells - 32 hour (AID 1224883); also: nearly all actives have a fitted effect of over 50% in size
Outline: as §1

[8] = A CellTox Green Cytotoxicity Assay to monitor cytotoxicity in HEK293 cells - 8 hour (AID 1224884); also: nearly all actives have a fitted effect of over 35% in size
Outline: as §3

[9] = qHTS RealTime-Glo MT Cell Viability Assay in HepG2 cells - 16 hour (AID 1224885); also: nearly all actives have a fitted effect of over 50% in size
Outline: (§4)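 Cells + NanoLuc/prosubstrate dispensed (600 cells/well) → 5 h at 37 C/5% CO2 → compounds in DMSO transferred → 40 h incubation at 37 C, luminescence read at 0, 8, 16, 24, 32, 40 h.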

[10] = qHTS RealTime-Glo MT Cell Viability Assay in HEK293 cells - 24 hour (AID 1224886); also: top concentration of the series differs between compounds; nearly all actives have a fitted effect of over 50% in size
Outline: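 Tox21 10K qHTS, HEK293, 600 cells/well, RealTime-Glo reagent co-dispensed with cells; 5 h preincubation, compound by pintool, 37 C, luminescence at 0–40 h.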

[11] = qHTS RealTime-Glo MT Cell Viability Assay in HEK293 cells - 8 hour (AID 1224887); also: top concentration of the series differs between compounds; nearly all actives have a fitted effect of over 50% in size
Outline: as §2

[12] = A CellTox Green Cytotoxicity Assay to monitor cytotoxicity in HEK293 cells - 16 hour (AID 1224888); also: nearly all actives have a fitted effect of over 35% in size
Outline: as §3

[13] = qHTS RealTime-Glo MT Cell Viability Assay in HepG2 cells - 0 hour (AID 1224889); also: nearly all actives have a fitted effect of over 50% in size
Outline: as §4

[14] = A CellTox Green Cytotoxicity Assay to monitor cytotoxicity in HepG2 cells - 8 hour (AID 1224890); also: nearly all actives have a fitted effect of over 45% in size
Outline: as §1

[15] = qHTS assay to identify small molecule antagonists of the estrogen receptor alpha (ER-alpha) signaling pathway using the BG1 cell line in the presence of 0.1 nM 17-beta-estradiol - cell viability counter screen (AID 1259241); also: nearly all actives have a fitted effect of over 40% in size
Outline: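 Cells were plated and left 24 hr, compounds in DMSO were pinned in, 17beta-estradiol was added to 0.1 nM final, and after 22 hr CellTiter-Fluor reagent was added for 30 min before fluorescence was read.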

[16] = qHTS assay to identify small molecule antagonists of the androgen receptor (AR) signaling pathway using the MDA cell line in the presence of 0.5 nM R1881 - cell viability counter screen (AID 1259242); also: nearly all actives have a fitted effect of over 45% in size
Outline: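 R1881 at 0.5 nM final stimulated MDA-kb2 cells during 16 hr compound treatment at 37C. Cytotoxicity read: CellTiter-Fluor fluorescence after 30 min.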

[17] = molecular target: Estrogen receptor (Homo sapiens) (UniProt P03372); assay: qHTS assay to identify small molecule antagonists of the estrogen receptor alpha (ER-alpha) signaling pathway using the BG1 cell line in the presence of 0.1 nM 17-beta-estradiol (AID 1259244); also: nearly all actives have a fitted effect of over 50% in size
Sequence of Estrogen receptor (Homo sapiens) (P03372 whole entry, looked up): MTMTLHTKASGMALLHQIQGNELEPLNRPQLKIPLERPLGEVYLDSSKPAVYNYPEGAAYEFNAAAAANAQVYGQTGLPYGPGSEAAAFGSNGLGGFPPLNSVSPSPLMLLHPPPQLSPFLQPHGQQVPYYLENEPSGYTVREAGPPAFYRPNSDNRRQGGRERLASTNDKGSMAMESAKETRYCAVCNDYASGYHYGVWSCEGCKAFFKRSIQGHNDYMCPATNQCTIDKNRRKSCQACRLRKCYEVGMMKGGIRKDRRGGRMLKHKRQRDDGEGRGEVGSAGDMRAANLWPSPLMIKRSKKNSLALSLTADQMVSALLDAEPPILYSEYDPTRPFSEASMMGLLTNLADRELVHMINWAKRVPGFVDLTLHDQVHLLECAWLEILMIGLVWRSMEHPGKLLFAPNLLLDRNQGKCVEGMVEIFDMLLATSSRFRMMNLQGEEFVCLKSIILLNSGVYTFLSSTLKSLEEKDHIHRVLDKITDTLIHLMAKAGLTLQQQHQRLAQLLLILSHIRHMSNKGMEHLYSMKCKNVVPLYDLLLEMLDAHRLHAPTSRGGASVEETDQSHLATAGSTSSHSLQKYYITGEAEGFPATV
Outline: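 VM7Luc4E2; 4xERE-luciferase; 0.1 nM E2 final; 22 h co-incubation, 37C; ONE-Glo luminescence after 30 min at room temperature.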

[18] = qHTS RealTime-Glo MT Cell Viability Assay in HepG2 cells - 32 hour (AID 1224877); also: nearly all actives have a fitted effect of over 55% in size
Outline: as §4

[19] = molecular target: Androgen receptor (Homo sapiens) (UniProt P10275); assay: qHTS assay to identify small molecule antagonists of the androgen receptor (AR) signaling pathway using the MDA cell line in the presence of 0.5 nM R1881 (AID 1259243); also: nearly all actives have a fitted effect of over 50% in size
Sequence of Androgen receptor (Homo sapiens) (P10275 whole entry, looked up): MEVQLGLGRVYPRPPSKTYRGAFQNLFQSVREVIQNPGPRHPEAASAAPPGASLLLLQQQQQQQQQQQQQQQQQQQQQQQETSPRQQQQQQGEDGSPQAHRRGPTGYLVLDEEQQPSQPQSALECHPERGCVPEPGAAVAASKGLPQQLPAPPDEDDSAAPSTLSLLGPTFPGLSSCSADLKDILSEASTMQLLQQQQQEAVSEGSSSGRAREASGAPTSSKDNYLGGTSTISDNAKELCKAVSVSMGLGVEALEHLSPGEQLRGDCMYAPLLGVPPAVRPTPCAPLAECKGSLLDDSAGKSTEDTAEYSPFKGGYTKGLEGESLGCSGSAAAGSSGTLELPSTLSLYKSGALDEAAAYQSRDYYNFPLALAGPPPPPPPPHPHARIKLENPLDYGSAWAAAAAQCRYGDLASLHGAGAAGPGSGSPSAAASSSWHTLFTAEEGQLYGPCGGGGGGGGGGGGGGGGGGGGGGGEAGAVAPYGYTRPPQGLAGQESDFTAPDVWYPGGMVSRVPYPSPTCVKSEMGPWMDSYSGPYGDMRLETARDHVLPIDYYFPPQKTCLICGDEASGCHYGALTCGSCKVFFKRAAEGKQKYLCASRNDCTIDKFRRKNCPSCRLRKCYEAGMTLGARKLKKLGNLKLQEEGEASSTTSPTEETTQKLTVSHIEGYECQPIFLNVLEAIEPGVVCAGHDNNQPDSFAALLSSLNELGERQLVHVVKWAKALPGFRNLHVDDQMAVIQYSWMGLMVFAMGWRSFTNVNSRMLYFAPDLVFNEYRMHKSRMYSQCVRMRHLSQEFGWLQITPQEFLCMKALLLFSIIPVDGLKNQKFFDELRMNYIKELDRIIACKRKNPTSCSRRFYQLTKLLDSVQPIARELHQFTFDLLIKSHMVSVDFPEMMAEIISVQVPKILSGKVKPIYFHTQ
Outline: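 We exposed MDA-kb2 cells to compounds under 0.5 nM R1881 stimulation for 16 hr at 37C and quantified MMTV-driven luciferase by luminescence.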

[20] = qHTS assay to identify small molecule phospholipidosis (PLD) inducers (AID 1259344; active = well fitted curve in the direction sought with a large enough effect; an effect the other way counts as inactive or inconclusive)
Outline: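 Phospholipidosis is scored by imaging LipidTOX-stained pits in HepG2 cells exposed to compound for 24 h at 37 C; pit counts and integrated intensities per well and per cell serve as outputs.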
% is scaled to controls: 0 for no effect and ±100 for the full control effect.

NCCOCCN
inactive: Potency [1] | Potency [2] | Potency [3] | Potency [4] | Potency [5] | Potency [6] | Potency [7] | Potency [8] | outcome [9] | Potency [10] | Potency [11] | Potency [12] | Potency [13] | Potency [14] | outcome [15] | outcome [16]

COC(=O)c1cccc(Cl)c1
inactive: Potency [1] | Potency [2] | Potency [3] | Potency [4] | Potency [5] | Potency [6] | Potency [7] | Potency [8] | outcome [9] | Potency [10] | Potency [11] | Potency [12] | Potency [13] | Potency [14] | outcome [15] | outcome [16] | outcome [17]

O=C1c2ccccc2C(=O)c2cc(Cl)ccc21
inactive: cytotoxicity increase [1] -1.12% [at 6.97 µM] | cytotoxicity [2] 0.241% [at 6.97 µM] | cytotoxicity increase [3] 1.15% [at 6.97 µM] | activity change, negative = cytotoxicity [4] 3.49% [at 6.97 µM] | cytotoxicity increase [5] -1.78% [at 6.97 µM] | cytotoxicity [6] 3.98% [at 6.97 µM] | cytotoxicity increase [7] 0.512% [at 6.97 µM] | cytotoxicity increase [8] -6.44% [at 6.97 µM] | activity change, negative = cytotoxic [9] 1.7% [at 6.97 µM] | activity change, negative = cytotoxicity [10] 2.92% [at 6.97 µM] | activity change, negative = cytotoxicity [11] 6.4% [at 6.97 µM] | activity change [12] -0.237% [at 6.97 µM, hits give high values] | activity change, negative = cytotoxicity [13] 1.38% [at 6.97 µM] | cytotoxicity increase [14] -0.731% [at 6.97 µM] | activity change, negative = cytotoxicity [15] 1.79% [at 8.39 µM]

CC(C)COC(=O)c1ccccc1
inactive: Potency [1] | outcome [18] | Potency [2] | Potency [4] | Potency [5] | Potency [6] | Potency [7] | Potency [8] | outcome [9] | Potency [10] | Potency [11] | Potency [12] | Potency [13] | Potency [14] | outcome [15] | Potency [19] | outcome [17]

O=C(CCCl)NCCc1ccccc1
inactive: Potency [1] | outcome [18] | Potency [2] | Potency [4] | Potency [5] | Potency [6] | Potency [8] | outcome [9] | Potency [10] | Potency [11] | Potency [12] | Potency [13] | Potency [14] | outcome [15] | outcome [16] | Potency [19] | outcome [17]

CC(=O)c1cc(C)oc1C
inactive: Potency [1] | Potency [2] | Potency [3] | Potency [4] | Potency [5] | Potency [6] | Potency [7] | Potency [8] | outcome [9] | Potency [10] | Potency [11] | Potency [12] | Potency [13] | Potency [14] | outcome [15] | outcome [16] | Potency [19]

CO/N=C(/C(=O)N[C@@H]1C(=O)N2C(C(=O)[O-])=C(C[n+]3ccn4ncccc43)CS[C@H]12)c1nsc(N)n1
inactive: Potency [1] | outcome [18] | Potency [2] | Potency [4] | Potency [5] | Potency [6] | Potency [8] | outcome [9] | Potency [10] | Potency [11] | Potency [12] | Potency [13] | Potency [14] | outcome [15] | outcome [17] | outcome [20]

Cc1ccc(C)c([N+](=O)[O-])c1
inactive: Potency [1] | outcome [18] | Potency [2] | Potency [4] | Potency [5] | Potency [6] | Potency [7] | outcome [9] | Potency [10] | Potency [11] | Potency [12] | Potency [13] | Potency [14] | outcome [15] | outcome [16]
